Among the data in ChEMBL document CHEMBL4513216, “Probing the Open Global Health Chemical Diversity Library for Multistage-Active Starting Points for Next-Generation Antimalarials” (ACS Infect Dis, 2020) are INHIBITION values, retold here.

The structures appear in SMILES notation. Screen size: about 68,000 compounds; about 2,700 (4%) showed an effect of 50% or more. The sample holds strong results, similar compounds and a random draw of the others, so the mix is not that of the screen.

For this test, the system named is Plasmodium berghei. The test is described as follows: Screen against P. berghei liver stage (PbLuc), transformed with Luciferase, at 2uM. In kind it is functional, HepG2. The settings on record: tested at 2 uM.
Consider `CSCC(CCO)NC(=O)c1cccc(C)c1Cl` (stereo not drawn), for which the INHIBITION is -5.44%.

Turning to `Cc1oncc1C(=O)N1CCc2ncnc(-c3cnn(C)c3)c2CC1`, the INHIBITION is on record as 33.74%.

As for `COc1ccccc1Nc1nc2c(s1)C(=O)CN(C(=O)CC(C)C)C2`, the INHIBITION is given as 2.6%.

As to `Cc1nc(C(=O)N[C@H]2COC[C@@H]2N2CCCCC2)cs1`, the INHIBITION is reported as 11.19%.

In the case of `CCc1nnc(SC2CCCN(c3cnn(C)c3)C2=O)n1C` (stereo not drawn), the INHIBITION was 11.87%.

Take `c1ccc(CCCN2CCN(CCn3cncn3)CC2)cc1`: the INHIBITION is recorded as 76.6%.

Take `O=C(c1cc2c(s1)CCC2)N1CCCC1Cn1cccn1` (stereo not drawn): the INHIBITION was 17.39%.

With `COc1cccc(CC(=O)N2CCCC(n3nc(C)cc3C)C2)c1` (stereo not drawn), the INHIBITION was 62.75%.

With `CCN1N=C(C(=O)N2CCCC(c3noc(C)n3)C2)CCC1=O` (stereo not drawn), the INHIBITION is reported as 10.23%.

For `O=c1[nH]c2ccccc2c2c1CCO2`, the INHIBITION is recorded as -66.7%.

Regarding `CCOc1ncccc1CNC(=O)c1cc(C)on1`, the INHIBITION stood at 22.75%.

For the compound `O=C(Nc1cc[nH]n1)c1ccc(COCC(F)(F)F)cc1`, the INHIBITION is -20.91%.

As for `COc1ccccc1CC(=O)N1CCN(Cc2ccco2)C[C@@H]1C`, the INHIBITION is reported as 4.19%.

Consider `CC(C)c1ccc2c(c1)CCCN2C(=O)CN(C)S(C)(=O)=O`, for which the INHIBITION is reported as -20.21%.

Consider `CCC(CO)NCc1ccc(-c2ccccc2)o1` (stereo not drawn), for which the INHIBITION worked out at 12.02%.

Turning to `CCCN1CCCC2(CCN(S(=O)(=O)N3CCC(OC)CC3)C2)C1=O` (stereo not drawn), the INHIBITION is given as -46.38%.

As for `CCC=C(C)C(=O)NCc1ccnc(OC2CCOCC2)c1`, the INHIBITION is given as 4.54%.

For the compound `C=C(C)COc1cccc(C(=O)N(C)C(C)c2c(C)n[nH]c2C)c1` (stereo not drawn), the INHIBITION is reported as -10.92%.

As to `Cc1cc(C2CCC2)nc(N2CCN(Cc3nccn3C)CC2)n1`, the INHIBITION is given as 35.46%.

With `COCCN1CCC2(CC1)CN(C(=O)c1cccs1)CCO2`, the INHIBITION is 57.31%.

Turning to `Cc1cnn(CCNCC(O)COc2ccc(F)cc2)c1` (stereo not drawn), the INHIBITION is -0.05%.

Turning to `CCOc1ccc(Br)cc1C1CCCCN1` (stereo not drawn), the INHIBITION is listed as -0.44%.

`CN1CCCC(c2cccc(-c3cccc(C(F)(F)F)c3)n2)C1` (stereo not drawn): the INHIBITION is 38.64%.

Turning to `Cc1cc(Cn2cc(C#N)c(=O)c3ccccc32)no1`, the INHIBITION worked out at -0.45%.

Consider `O=C1CC2(CCN(c3nncs3)C2)CN1c1cccc(F)c1` (stereo not drawn), for which the INHIBITION is on record as 21.75%.

Turning to `CCOC(=O)C1CCN(Cc2csc(-c3ccc(C)o3)n2)CC1`, the INHIBITION is reported as -0.76%.

`CN(C)c1ncccc1CNC(=O)N1CCCC1c1ccsc1` (stereo not drawn): the INHIBITION was 43.93%.

Turning to `CCOCCN1CCN(Cc2cccc(C(=O)N(C)C)c2)CC1C` (stereo not drawn), the INHIBITION worked out at 30.29%.

Consider `CCC(=O)N1CCC2(COCc3cnc(N4CCOCC4)nc32)C1` (stereo not drawn), for which the INHIBITION was 35.84%.

On to `Cn1cc(CN2C[C@@H]3COC[C@]3(CNC(=O)c3ccco3)C2)cn1`, for which the INHIBITION amounted to 67.67%.

Consider `Cc1cccc(NC(=O)[C@@H]2CCCN2CC(=O)Nc2ccccc2)n1`, for which the INHIBITION is on record as -32.35%.

Consider `CCN1CCN(c2ncc3c(=O)n(Cc4ccco4)ccc3n2)CC1`, for which the INHIBITION is -20.72%.

On to `CC(C)C1=NOC(c2nc(Cc3ccccc3)no2)C1` (stereo not drawn), for which the INHIBITION was 50.46%.

For `CCOc1ccccc1C(=O)N(C)C(C)c1ccc(S(C)(=O)=O)cc1` (stereo not drawn), the INHIBITION amounted to 91.01%.

Consider `CC(=O)N1CCC2(CCCN(S(=O)(=O)c3ccc(F)cc3)C2)C1` (stereo not drawn), for which the INHIBITION is listed as -8.04%.

As for `Cc1ccnc(NC(=O)c2[nH]nc(C(C)C)c2Br)c1`, the INHIBITION is recorded as 49.43%.

`CC(C)c1noc(CCCC(=O)N2CCN(C)CC2c2ccccc2)n1` (stereo not drawn): the INHIBITION is given as 14.63%.

Regarding `CN(C)CCOCc1cncc2c1CCN(C(=O)c1cscn1)C2`, the INHIBITION was -30.85%.

In the case of `CS(=O)(=O)N[C@@H]1CN(C(=O)c2cccnc2)[C@@H]2CCCO[C@@H]21`, the INHIBITION worked out at -13.61%.

On to `O=C(CC1CC1)N1Cc2nccn2CC(COc2cccnc2)C1` (stereo not drawn), for which the INHIBITION worked out at 23.97%.

`COCCN(Cc1cccc(OCCO)c1)Cc1ccccc1F`: the INHIBITION is reported as 58.42%.

As to `COc1ccc(F)c(CN2CCCC(O)(CNCc3ccoc3)C2=O)c1` (stereo not drawn), the INHIBITION was -11.8%.

As to `C=C(C)CN(CC)Cc1nc(C)no1`, the INHIBITION is -12.44%.

Regarding `CS(=O)(=O)CC1CCCN(C(=O)Cn2cccc(C(F)(F)F)c2=O)C1` (stereo not drawn), the INHIBITION is 33.96%.

For `O=C1CCCN1Cc1nnc2n1CCN(Cc1ccccn1)CC2`, the INHIBITION is on record as 51.26%.

Turning to `CCS(=O)(=O)N1CCC2(CN(c3cc(OC)ncn3)C2)C1`, the INHIBITION was 35.37%.

Regarding `Cc1occc1CNC(=O)C1(C)CCCN1C(=O)c1ccccc1` (stereo not drawn), the INHIBITION is reported as 22.34%.

Regarding `O=C(C1CCCc2[nH]ncc21)N1CCCC2(C1)OCCO2` (stereo not drawn), the INHIBITION is 64.92%.

With `C[C@@H]1C[C@@H]2CCN(Cc3ccccn3)C[C@H]2O1`, the INHIBITION is on record as 2.98%.

Take `NS(=O)(=O)c1cnn(CC(=O)Nc2c(Cl)cccc2Cl)c1`: the INHIBITION was 68.04%.

In the case of `CC(C)(C)c1nc(CC(=O)Nc2cnccc2O)cs1`, the INHIBITION was -5.75%.

On to `Cc1cccc(CN2CCC3(CCCN(C(=O)N4CCCC4)C3)C2=O)n1` (stereo not drawn), for which the INHIBITION is -9.14%.

Consider `COc1ccccc1C(C)CC(=O)N1CCN(S(N)(=O)=O)CC1` (stereo not drawn), for which the INHIBITION is 50.46%.
